We go through six compounds from PubChem BioAssay.

Active and inactive are the calls of the source.

Assay [1] relates to Plasmodium falciparum Sir2 (PF13_0152, Sir2A). Put plainly: Plasmodium falciparum Sir2A binding compounds – biochemical, small-molecule microarray, 635 nm fluorescence, primary screen (AID 1098).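 Note: score merges spot fluorescence intensity with its signal-to-noise ratio.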 The note with it: fluorescence 635 nm, higher = more signal.
Assay [2] can be described thus: probe aDKK1 binding to arrayed compounds – biochemical, biotinylated probe, 635/667 nm fluorescence, primary screen (AID 1099).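 Note: score merges 667nm spot fluorescence with signal to noise across triplicate slides.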 The note with it: small-molecule microarray, higher = more signal.
The nature of assay [3]: probe aCHRDL2 binding to arrayed compounds – biochemical, biotinylated probe, 635/667 nm fluorescence, primary screen (AID 1100). The note with it: small-molecule microarray, higher = more signal.
Assay [4] can be described thus: change in splice reporter luminescence, either direction, cell-based, HEK293, spliceosome inhibition project, primary screen (AID 1101).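 Note: HEK293 cells carrying a splicing-competent luciferase reporter gene; test concentration not given here.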 The note with it: HEK293 splicing luciferase reporter, 24 h, higher = more signal, called active from +8 up or from −8 down.
For assay [5], the target named is Fibroblast growth factor 10 (Homo sapiens) (UniProt O15520). Put plainly: compounds binding fibroblast growth factor 10 – biochemical, small-molecule microarray, 635 nm fluorescence, primary screen (AID 1102). The note with it: FGF10 binding, fluorescence 635 nm, higher = more signal.
Fibroblast growth factor 10 (Homo sapiens), sequence (O15520 whole entry, looked up): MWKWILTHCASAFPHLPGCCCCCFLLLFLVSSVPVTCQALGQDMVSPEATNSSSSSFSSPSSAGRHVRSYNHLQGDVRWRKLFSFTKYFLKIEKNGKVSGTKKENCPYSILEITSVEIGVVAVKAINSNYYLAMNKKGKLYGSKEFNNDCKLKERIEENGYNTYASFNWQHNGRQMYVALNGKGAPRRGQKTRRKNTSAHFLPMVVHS
For assay [6], the system named is glycogen synthase kinase-3 (GSK3A per assay name; protocol says GSK3B). As to the kind of experiment: compounds binding glycogen synthase kinase-3 – biochemical, small-molecule microarray, 635 nm fluorescence, GSK3A, primary screen (AID 1103). Note: the record names both GSK3A and GSK3B. Conditions: fluorescence 635 nm, higher = more signal.
Assay [7] has as its target Epidermal growth factor receptor (Homo sapiens) (UniProt P00533). Put plainly: compounds binding epidermal growth factor receptor – biochemical, small-molecule microarray, 635 nm fluorescence, primary screen (AID 1104).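 Note: score merges 667 nm emission intensity with spot signal to noise over triplicate slides.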 The note with it: EGFR binding, higher = more signal.
The target of assay [8] is Follistatin-related protein 3 (Homo sapiens) (UniProt O95633). As to the kind of experiment: compounds binding follistatin-related protein 3 – biochemical, small-molecule microarray, 635 nm fluorescence, primary screen (AID 1105).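 Note: score merges emission near 667 nm and signal to noise per printed spot across three slides.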 Conditions: FSTL3 binding, higher = more signal.
Follistatin-related protein 3 (Homo sapiens), sequence (O95633 whole entry, looked up): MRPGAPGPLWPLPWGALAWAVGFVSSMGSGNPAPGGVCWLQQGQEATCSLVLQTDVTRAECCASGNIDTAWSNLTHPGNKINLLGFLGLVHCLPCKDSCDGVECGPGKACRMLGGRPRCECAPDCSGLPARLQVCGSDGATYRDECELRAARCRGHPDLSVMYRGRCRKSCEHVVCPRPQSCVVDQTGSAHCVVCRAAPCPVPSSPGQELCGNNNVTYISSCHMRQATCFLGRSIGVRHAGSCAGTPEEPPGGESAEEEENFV
The target in assay [9] is Dickkopf-related protein 1 (Homo sapiens) (UniProt O94907). As to the kind of experiment: small molecules binding DKK1 protein – biochemical, small-molecule microarray, 635 nm fluorescence scan, primary screen (AID 1106).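 Note: score merges emission near 667 nm with signal to noise over three replicate slides.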 Conditions: higher = more signal.
Dickkopf-related protein 1 (Homo sapiens), sequence (O94907 whole entry, looked up): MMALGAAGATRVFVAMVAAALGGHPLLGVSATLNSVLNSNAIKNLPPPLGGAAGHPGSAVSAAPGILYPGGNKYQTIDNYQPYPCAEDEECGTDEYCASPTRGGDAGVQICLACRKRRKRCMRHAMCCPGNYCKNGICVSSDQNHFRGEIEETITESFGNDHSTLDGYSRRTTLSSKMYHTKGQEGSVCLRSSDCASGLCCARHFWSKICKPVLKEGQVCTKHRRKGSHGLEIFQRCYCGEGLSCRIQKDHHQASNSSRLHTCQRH
The subject of assay [10] is Inhibin beta A chain (activin A). Put plainly: small molecules binding activin A – biochemical, small-molecule microarray, 635 nm fluorescence scan, primary screen (AID 1107).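 Note: mouse activin A protein probed at 4.33 µg/mL on printed slides; score merges bound-protein fluorescence near 667 nm with spot signal-to-noise.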 Conditions: INHBA, higher = more signal.
The subject of assay [11] is Human papillomavirus type 1a protein E7 (residues 44-93). As to the kind of experiment: small molecules binding HPV E7 44-93 – biochemical, small-molecule microarray, residues 44-93, 635 nm fluorescence, primary screen (AID 1108).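 Note: E7 fragment applied at 1 µg/mL in TBST for 1 h at 4 C; score combines spot fluorescence with its signal to noise ratio.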 Conditions: fluorescence 635 nm, higher = more signal.
Assay [12] in a line: hepatitis C replication reporter changes, two-sided – Huh7 cells, luciferase reporter, HCV replication inhibitor project, primary screen (AID 1109).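 Note: huh7 hepatoma cells harbouring a luciferase neomycin HCV replicon reporter; luciferase luminescence as measure of HCV replicon replication; test concentration not given here.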 The note with it: Huh7 HCV replicon luciferase reporter, 48 h; higher = more signal.
For assay [13], the target named is Left-right determination factor 2 (Homo sapiens) (UniProt O00292). As to the kind of experiment: small molecules binding LEFTY2 protein – biochemical, small-molecule microarray, 635 nm fluorescence scan, primary screen (AID 1110). Conditions: higher = more signal.
Left-right determination factor 2 (Homo sapiens), sequence (O00292 whole entry, looked up): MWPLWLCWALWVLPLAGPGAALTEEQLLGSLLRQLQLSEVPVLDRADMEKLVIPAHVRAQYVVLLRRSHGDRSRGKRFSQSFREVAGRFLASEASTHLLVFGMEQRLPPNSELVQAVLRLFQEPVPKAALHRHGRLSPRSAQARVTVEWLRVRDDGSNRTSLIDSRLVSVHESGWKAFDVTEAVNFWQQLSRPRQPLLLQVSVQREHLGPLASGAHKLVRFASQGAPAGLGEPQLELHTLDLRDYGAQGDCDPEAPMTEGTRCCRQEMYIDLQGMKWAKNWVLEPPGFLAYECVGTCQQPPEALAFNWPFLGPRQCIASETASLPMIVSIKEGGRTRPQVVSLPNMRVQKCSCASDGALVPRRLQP
The target of assay [14] is Calmodulin-1 (Homo sapiens) (UniProt P0DP23). As to the kind of experiment: small molecules binding calmodulin-1 with EGTA – biochemical, small-molecule microarray, Cy5-labelled CALM1, profiling panel (AID 1111).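 Note: labelled calmodulin applied in Tris saline Tween buffer holding calcium plus EGTA and DTT.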 Conditions: Cy5-CALM1 binding fluorescence, higher = more signal.
Assay [15] shares this target. As to the kind of experiment: small molecules binding Ca-loaded calmodulin-1 – biochemical, small-molecule microarray, Cy5-labelled CALM1, plus calcium, artefact control for SMM control-protein annotation, profiling panel (AID 1112).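 Note: score merges spot fluorescence with signal to noise from triplicate slides.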 The note with it: Cy5-CALM1 binding fluorescence, higher = more signal.
Assay [16] is described as follows: probe aWnt5a binding to arrayed compounds – biochemical, biotinylated probe, 635/667 nm fluorescence, primary screen (AID 1113).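 Note: score merges 667 nm fluorescence intensity with signal-to-noise per printed feature.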 The note with it: small-molecule microarray, higher = more signal.
A short description of assay [17]: probe aShh binding to arrayed compounds – biochemical, biotinylated probe, 635/667 nm fluorescence, primary screen (AID 1114).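 Note: probe is biotin-labelled aShh protein from a stem cell growth factor screen; measures binding of labelled protein to compounds printed on the slide; score merges feature fluorescence at 667 nm with signal-to-noise.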 The note with it: small-molecule microarray, higher = more signal.
Assay [18] in a line: probe aNog binding to arrayed compounds – biochemical, biotinylated probe, 635/667 nm fluorescence, primary screen (AID 1115).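 Note: probe is biotinylated aNog protein used at 0.15 µg/mL for 1 h at 4 C; z-score combines 667 nm fluorescence of each spot with its signal to noise.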 Conditions: small-molecule microarray, higher = more signal.
Assay [19] has as its target Torsin-1A-interacting protein 1 (Homo sapiens) (UniProt Q5JTV8). As to the kind of experiment: compound microarray binding of lysate hLAP1 – cell lysate, small-molecule microarray, COS7 lysate, 635/667 nm fluorescence, primary screen (AID 1116). The note with it: 635 nm fluorescence, higher = more signal.
The target of assay [20] is Alpha-bungarotoxin (Bungarus multicinctus) (UniProt P60615). As to the kind of experiment: compounds binding labelled alpha-BTX control protein – biochemical, small-molecule microarray, Alexa647 label, 635/667 nm fluorescence, artefact control for SMM control protein annotation, profiling panel (AID 1117). The note with it: alpha-BTX-A647 binding fluorescence, higher = more signal.
Alpha-bungarotoxin (Bungarus multicinctus), sequence (P60615 whole entry, looked up): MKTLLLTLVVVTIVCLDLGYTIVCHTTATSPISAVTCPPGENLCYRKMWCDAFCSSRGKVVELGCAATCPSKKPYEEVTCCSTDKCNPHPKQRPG

Epidermal growth factor receptor (Homo sapiens), sequence (P00533 whole entry, looked up): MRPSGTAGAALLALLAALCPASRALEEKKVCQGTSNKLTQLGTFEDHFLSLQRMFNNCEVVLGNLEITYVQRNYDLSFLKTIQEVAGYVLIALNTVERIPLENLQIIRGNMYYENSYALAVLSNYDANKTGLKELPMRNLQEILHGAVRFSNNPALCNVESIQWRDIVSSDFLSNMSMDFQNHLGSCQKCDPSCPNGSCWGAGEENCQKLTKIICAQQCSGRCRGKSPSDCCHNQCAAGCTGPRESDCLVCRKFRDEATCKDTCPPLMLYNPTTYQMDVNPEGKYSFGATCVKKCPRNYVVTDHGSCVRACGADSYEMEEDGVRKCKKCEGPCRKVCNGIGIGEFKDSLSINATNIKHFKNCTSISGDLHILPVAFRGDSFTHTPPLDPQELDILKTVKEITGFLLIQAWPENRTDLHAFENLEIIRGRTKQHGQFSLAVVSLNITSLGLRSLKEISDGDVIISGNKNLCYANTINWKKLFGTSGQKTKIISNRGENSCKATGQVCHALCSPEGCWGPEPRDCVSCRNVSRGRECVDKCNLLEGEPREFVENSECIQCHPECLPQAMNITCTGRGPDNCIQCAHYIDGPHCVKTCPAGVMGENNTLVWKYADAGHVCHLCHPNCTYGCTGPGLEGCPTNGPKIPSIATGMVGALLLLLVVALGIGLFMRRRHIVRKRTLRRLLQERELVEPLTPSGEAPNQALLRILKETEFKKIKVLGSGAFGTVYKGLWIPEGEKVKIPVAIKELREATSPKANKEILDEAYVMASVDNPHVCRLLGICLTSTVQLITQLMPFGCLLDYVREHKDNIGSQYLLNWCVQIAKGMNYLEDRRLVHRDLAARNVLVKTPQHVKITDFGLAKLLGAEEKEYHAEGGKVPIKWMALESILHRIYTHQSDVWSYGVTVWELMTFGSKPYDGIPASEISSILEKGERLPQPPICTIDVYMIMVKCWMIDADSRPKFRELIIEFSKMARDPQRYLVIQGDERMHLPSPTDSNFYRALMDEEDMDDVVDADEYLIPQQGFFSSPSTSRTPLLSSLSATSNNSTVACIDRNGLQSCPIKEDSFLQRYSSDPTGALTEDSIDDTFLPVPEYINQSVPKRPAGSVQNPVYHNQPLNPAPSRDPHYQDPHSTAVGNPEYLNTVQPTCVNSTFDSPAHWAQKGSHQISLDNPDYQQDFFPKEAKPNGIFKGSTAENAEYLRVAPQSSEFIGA
Torsin-1A-interacting protein 1 (Homo sapiens), sequence (Q5JTV8 whole entry, looked up): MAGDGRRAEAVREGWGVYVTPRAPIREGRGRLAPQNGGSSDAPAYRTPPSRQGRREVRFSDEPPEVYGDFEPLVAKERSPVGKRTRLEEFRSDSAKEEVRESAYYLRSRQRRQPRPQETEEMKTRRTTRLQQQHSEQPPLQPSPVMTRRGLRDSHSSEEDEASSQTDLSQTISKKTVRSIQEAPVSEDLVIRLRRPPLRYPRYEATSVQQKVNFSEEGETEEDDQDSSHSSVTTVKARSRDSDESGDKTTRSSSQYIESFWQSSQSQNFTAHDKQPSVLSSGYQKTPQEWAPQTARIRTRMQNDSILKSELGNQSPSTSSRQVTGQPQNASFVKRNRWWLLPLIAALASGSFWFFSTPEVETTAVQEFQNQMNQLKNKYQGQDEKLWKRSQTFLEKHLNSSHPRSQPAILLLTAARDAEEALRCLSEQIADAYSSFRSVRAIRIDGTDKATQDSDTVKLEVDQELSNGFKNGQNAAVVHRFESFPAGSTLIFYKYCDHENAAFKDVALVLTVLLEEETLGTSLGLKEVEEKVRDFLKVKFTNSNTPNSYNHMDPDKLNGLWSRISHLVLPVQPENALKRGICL

For the compound `O=C/C=C/c1ccccc1Cl`, the composite z-score is 1.67 in [1]; 0.265 in assay [2]; 0.405 in assay [3]; 0.0974 in assay [5]; -0.71 in [6]; -0.336 in assay [7]. Further, the composite z-score in assay [8] was -0.62; in [9] it was -0.485; in assay [10], 0.325; in assay [11], -1.36; in assay [13], -0.524; in [14] it was 0.387. Further, the composite z-score in assay [15] was 0.618; in [16], -0.0499; in [17], -0.0626; in assay [18], 0.0811; in assay [19], -0.335; in [20], 1.76. Moreover, the values for the z-score in assay [4] and in [12] were 0.0402 (inactive) and 1.03, respectively.

Consider `COCC(=C=CC[C@H](O)c1ccc(OCCO)cc1)C[C@H](O)c1ccccn1`, for which the composite z-score in assay [1] is 0.338; in [2], -0.169; in [3] it was -0.201; in assay [5] it was -0.198; in assay [6], 0.208; in assay [7], -0.829. The composite z-score in assay [8] is -0.293; in assay [9], -0.326; in [10], 0.403; in [11] it was 0.131; in assay [13] it was -0.454; in assay [14], -0.581. The composite z-score was -0.705 in assay [15]; -0.186 in [16]; 0.235 in assay [17]; 0.0516 in [18]; 0.925 in assay [19]; -0.458 in assay [20]. In addition, the results for the z-score in assay [4] and in [12] were 0.0572 (inactive) and -0.932, respectively.

On to `CN1C(=O)C2C=CC(C(O)C3CC=CCC3)N(Nc3ccccc3)C2C1=O` (stereo not given), for which the composite z-score in [1] came to 1.09; in [2], 0.642; in [3], 0.533; in [5], 0.989; in [6], 0.879; in assay [7], 1.07. In addition, the composite z-score is 1.45 in assay [8]; 1.06 in [9]; 1.3 in assay [10]; 1.24 in assay [11]; 0.76 in [13]; 1.55 in assay [14]. Besides, the composite z-score in [15] is 0.129; in [16] it was -0.0792; in assay [17] it was -0.0289; in assay [18] it was 0.897; in assay [19], 0.764; in assay [20], 1.58. The values for the z-score in assay [4] and in [12] were 1.2 (inactive) and -0.556, respectively.

Take `CO[C@]12C=C(Br)[C@@H](C[C@@H]1c1ccccc1)[C@@]1(CO1)C2=O`: the composite z-score was 0.165 in assay [1]; -0.301 in assay [2]; -0.708 in [3]; 0.342 in [5]; 0.497 in assay [6]; 0.496 in assay [7]. The composite z-score in assay [8] was 0.615; in [9], 0.791; in assay [10], 0.737; in assay [11], -0.468; in assay [13] it was 0.36; in assay [14], -0.264. For the same compound, the composite z-score was -0.533 in assay [15]; -0.0125 in [16]; -0.0146 in assay [17]; 0.0256 in assay [18]; -0.161 in [19]; -0.3 in [20]. Besides, the z-score in assay [4] is -0.0249 (inactive); in assay [12], -2.97.

Consider `C=CCOC(=O)[C@@H]1[C@H]2C(=O)O[C@H](c3ccccc3)[C@H](c3ccccc3)N2[C@H](c2ccc(OCCOC(=O)[C@H]3C[C@H]4C(=O)N5CCC[C@H]5C(=O)N4[C@H]3c3ccc(O)cc3)cc2)[C@@]12C(=O)Nc1ccccc12`, for which the composite z-score in assay [1] worked out at 1.04; in assay [2] it was 0.264; in [3], 0.573; in assay [5], 0.883; in assay [6], 1.18; in [7], 0.689. Also, the composite z-score in [8] was 1.34; in [9] it was 0.921; in assay [10] it was 0.668; in assay [11], -0.747; in assay [13], 0.382; in assay [14], 1.27. In addition, the composite z-score in [15] worked out at 0.699; in assay [16] it was 0.0047; in [17], 0.14; in [18], 0.305; in assay [19], 0.87; in assay [20] it was 1.33. Further, the results for the z-score in assay [4] and in assay [12] were -1.3 (inactive) and -1.31, respectively.

Take `CC(C)(C)OC(=O)CC[C@@]1(C(=O)NCc2ccccc2)N=C(c2ccc(OCCCO)cc2)O[C@@H]1c1ccccc1`: the composite z-score in [1] was 1.64; in assay [2], 1.29; in [3] it was 1.31; in assay [5], 0.556; in [6] it was 1.26; in assay [7], -0.152. For the same compound, the composite z-score came to 0.545 in [8]; 0.144 in assay [9]; 0.119 in assay [10]; 1.33 in assay [11]; 0.144 in [13]; 2.4 in assay [14]. Further, the composite z-score in assay [15] was found to be 1.26; in assay [16], 0.0077; in [17] it was 0.14; in [18] it was 0.92; in assay [19], 2.67; in assay [20], 2.97. Further, the z-score in assay [4] is -0.791 (inactive); in [12], -3.13.
